NPR1 activator: GC-A stimulated cGMP production enhancers – HEK293 GC-A cells, cGMP TR-FRET, EC30 ANP, primary screen; Atrial natriuretic peptide receptor 1 (Homo sapiens), P16066; 0% at EC30 ANP, 100% saturating ANP; activation, % at 10 µM; 370,000 compounds, 0.14% hits; in the data active means activation above about 40%
proKLK7 act: proKLK7 zymogen activators, primary screen, biochemical, fluorescence intensity. AID 652039, 2013. Kallikrein-7 (Homo sapiens), P49862. 370,000 compounds, 0.9% hits. purified proKLK7, EDANS-DABCYL substrate fluorescence; 100% is mature enzyme control, 0% vehicle. activation, % at 7 µM;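 active means activation above the mean of all tested compounds plus 3 SD, computed per campaign excluding outliers beyond control limits, cut at about 13% in these data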
Target sequence (P49862 whole entry, looked up): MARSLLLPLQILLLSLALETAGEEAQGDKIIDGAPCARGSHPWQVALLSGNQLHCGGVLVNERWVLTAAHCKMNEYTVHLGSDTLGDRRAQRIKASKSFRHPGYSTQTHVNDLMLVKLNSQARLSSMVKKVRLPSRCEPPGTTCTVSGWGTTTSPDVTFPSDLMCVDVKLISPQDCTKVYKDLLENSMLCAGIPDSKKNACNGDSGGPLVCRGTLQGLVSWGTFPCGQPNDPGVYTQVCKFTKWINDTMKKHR
ADAM10 inh: human ADAM10 inhibitors, primary screen, biochemical, QFRET, HTS. inhibition, % at 7 µM. Disintegrin and metalloproteinase domain-containing protein 10 (Homo sapiens), O14672. AID 720582, 2013. 370,000 compounds, 0.62% hits. recombinant ADAM10, EDANS/DABCYL FRET peptide cleavage, 3 h;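 active means inhibition above a per-campaign cutoff equal to the mean of compounds falling between control-based bounds plus 3 SD, cut at about 20% in these data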;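 further: 0% = DMSO wells while the 100% control is not disclosed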
NPR2 activator: human GC-B receptor activators, primary screen, HEK293 GC-B cells, cGMP TR-FRET, EC30 CNP | 0% at EC30 CNP, 100% saturating CNP | activation, % at 10 µM | 370,000 compounds, 0.11% hits | AID 1920062, 2024;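 active means activation at 10 µM reaching about 35% in either raw or pattern-adjusted values, limit read from the data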
ADAM17 inh: ADAM17 inhibitors, primary screen, biochemical, QFRET | Disintegrin and metalloproteinase domain-containing protein 17 (Homo sapiens), P78536 | recombinant ADAM17, EDANS/DABCYL FRET peptide cleavage | inhibition, % at 6.95 µM | 370,000 compounds, 0.83% hits | AID 720648, 2013;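 active means inhibition above the mean of compounds lying between control limits plus 3 SD, set per campaign, cut at about 8.5% in these data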;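 further: 0% = DMSO-only wells as the low control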
ADAM10 ctr: ADAM10 inhibitors, counter-screen for ADAM17 exosite inhibitor project, biochemical, FRET, human ADAM10; shares compounds with ADAM17 inh; recombinant ADAM10, EDANS/DABCYL FRET peptide cleavage, 3 h; inhibition, % at 6.95 µM; 2,900 compounds, 47% hits; AID 743256, 2014;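 active means mean inhibition over the triplicate runs exceeds the activity threshold set in the earlier primary screen, cut at about 20% in these data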;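 further: 0% = DMSO wells and 100% = marimastat wells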
ADAM17 confirm: ADAM17 inhibitors, hit retest, confirmation, biochemical, QFRET peptide cleavage. shares compounds with ADAM17 inh. recombinant ADAM17, EDANS/DABCYL QFRET peptide cleavage. inhibition, % at 6.95 µM. 2,900 compounds, 65% hits. AID 743257, 2014;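 active means mean inhibition across replicates above the hit cutoff set in the primary screen, cut at about 8.5% in these data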;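 further: 0% = DMSO wells and 100% = marimastat wells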
Numbers without * were called inactive; . = no result shown. Shown are actives, neighbours in structure and some others; about 2.2% of the full set was active somewhere.

SMILES	NPR1 activator	proKLK7 act	ADAM10 inh	NPR2 activator	ADAM17 inh	ADAM10 ctr	ADAM17 confirm
O=C(Cn1cnc2ccccc2c1=O)N1CCCCC1	-4	0	7	-2	-2	.	.
COc1ccc(NC(=O)c2ccc(S(=O)(=O)N3CCCCC3)cc2)cc1OC	11	0	18	0	9.0*	10	10*
O=C(Nc1cccc(Cl)c1)c1cccc(Oc2ccc([N+](=O)[O-])cc2Cl)c1	-7	0	16	-2	9.7*	23*	15*
COc1cc(S(=O)(=O)N2CCOCC2)ccc1NC(=O)COC(=O)c1cc(OC)c(OC)c(OC)c1	2	0	-1	2	1	.	.
COc1ccc(Br)cc1C=NNC(=O)c1ccncc1	-2	0	-8	-2	-1	.	.
COC(=O)[C@H](CC(C)C)N(CCc1cn(Cc2ccc(C)cc2)nn1)S(=O)(=O)c1ccc(F)cc1Br	0	0	13	2	7	.	.
CC(C)c1cccc(-c2csc(C(O)c3cccc(Cl)c3)n2)c1 (stereo not given)	-4	0	12	-3	9.7*	19	13*
O=C(c1ccc(F)cc1)N1CCC(C(=O)N2CCN(S(=O)(=O)c3cccc(Cl)c3)CC2)CC1	-1	0	-4	-4	9.6*	-7	2
Nc1cc(S(=O)(=O)N2CCCCC2)ccc1Oc1ccc(Cl)cc1	-6	0	20	-2	8.8*	17	11*
COc1ccc(C(=O)N2CCCC(Nc3ccc(C)c(C)c3)C2)cc1F (stereo not given)	-1	1	1	-3	1	.	.
Nc1nc2ccc(Cl)cc2cc1C(=O)NCCc1ccc(Cl)cc1Cl	-4	-1	-53	-7	-14	.	.
CC(C)(C)c1cc(C(=O)CCN2CCOCC2)cc(C(C)(C)C)c1O	-3	0	13	-8	9.4*	-3	3
C[C@@H](OC(=O)N1CCCCC1)[C@H]1O[C@]2(C)CCCC[C@H]1O2	-3	0	9	5	9.4*	13	9
COc1ccc(-c2cn[nH]c2N)cc1	-1	-1	4	-2	8.8*	6	1
C[C@H]1CN([C@@H](C)CO)C(=O)Cc2cc(NC(=O)C3CC3)ccc2O[C@H]1CN(C)Cc1ccc(Oc2ccccc2)cc1	0	0	19	13	9.3*	29*	19*
CC1(C)Cc2c(sc(NC(=O)c3ccc4c(c3)OCCO4)c2C(N)=O)C(C)(C)N1	-3	1	-10	-7	-1	.	.
CC[C@]12c3[nH]c4ccc(OC)cc4c3CCN1C(=O)C(CC(=O)NCc1cccc(C(F)(F)F)c1)C[C@@H]2C(=O)N1CCN(C(=O)c2ccco2)CC1 (stereo not given in full)	1	-1	15	-1	6	.	.
CCOc1ccc(CNC(=S)N/N=C/c2ccc(OC)c(OC)c2)cc1	18	0	10	13	8.7*	14	15*
COc1cccc(CO[C@H]2C=C[C@@H](c3ccccc3)O[C@@H]2CO)c1	3	0	0	6	0	.	.
Clc1ccccc1N1CCN(Cc2c[nH]c3ccccc23)CC1	-5	0	3	4	0	.	.

Screening results as filed in PubChem BioAssay.
